Bfl-1 A1 inh: inhibitors of the anti-apoptotic protein A1, read as caspase activation; caspase activation, % (concentration not given with the values); 330,000 compounds, 0.066% hits; MEF A1-2A-BIM cells, Caspase-Glo 3/7 luminescence, 3 h; percent of clofoctol response, vehicle zero;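 active means over half of replicate activation scores above 10%, or exactly half above 10 with the replicate mean above 10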
AHR act: human AHR activation | P35869 | AHR-responsive luciferase reporter cells, luminescence | activation, % at 5 µM | 320,000 compounds, 2.5% hits | AID 2796; in the data active means activation above about 47%;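 further: 0% = vehicle wells and 100% = reference agonist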
Mot1-301 SUMO: SUMOylation pathway inhibition by Mot1-301 growth rescue. AID 2716. growth rescue, % at 18.8 µM. S. cerevisiae Mot1-301 growth rescue, ATP luminescence, 38.5C; percent above DMSO median, 100 means doubled. 320,000 compounds, 1% hits;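 active means every valid replicate shows activation above 250% relative to neutral control wells; inactive means the rest, any valid replicate at or below 250%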;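 further: OY570 slx delta 5 strain wells were the positive control but not used for scaling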
ALR inh: inhibitors of human sulfhydryl oxidase ALR. P55789. purified ALR, DTT oxidation, H2O2 HRP-luminol luminescence. inhibition, % (test concentration not listed). 290,000 compounds, 3.8% hits. AID 485317;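 active means mean replicate inhibition above about 79%, with every replicate also reaching it, limit read from the data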
Target sequence (P55789 whole entry, looked up): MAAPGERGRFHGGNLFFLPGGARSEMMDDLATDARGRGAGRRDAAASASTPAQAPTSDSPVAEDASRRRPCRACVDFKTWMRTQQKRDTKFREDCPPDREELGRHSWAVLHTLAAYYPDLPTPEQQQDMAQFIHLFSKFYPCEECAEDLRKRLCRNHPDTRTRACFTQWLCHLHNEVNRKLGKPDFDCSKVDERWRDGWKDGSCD
VLA-4 inh: inhibition in a human VLA-4 binding assay | P13612 | VLA-4 expressing cells, ligand binding flow cytometry | inhibition, % (about 7 µM as worked out from the volumes in the protocol) | 330,000 compounds, 0.2% hits; in the data active means inhibition above about 50%
Efflux pump inh: blocks antifungal efflux pumps in multiplex yeast assay; S. cerevisiae Candida pump triplex, Nile Red efflux; inhibition, % at 10 µM; 330,000 compounds, 0.44% hits; AID 485275;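 active means plate passing quality check with inhibition over a set limit, or well fluorescence over plate mean plus 4 SD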;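 further: Nile Red retained in pooled yeast measured as flow cytometry median fluorescence; 0% = buffer negative control and 100% = Enniatin B positive control; higher means more Nile Red kept so more efflux inhibition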
The depositor's hits bear a star; nt = no result given; + = active, no number. Compounds with a hit are over-represented: about 7.2% of the library has one in this group of screens.

SMILES | Bfl-1 A1 inh | AHR act | Mot1-301 SUMO | ALR inh | VLA-4 inh | Efflux pump inh
O=[N+]([O-])c1ccc(NCc2ccc(Cl)cc2)c2ccncc12 | 0 | 65* | 15 | nt | -14 | -2
CC1(C)OC(c2ccccc2)=C/C(=C/C=C2C(=O)NC(=S)NC2=O)O1 | -1 | 0 | -8 | 88* | -85 | 0
O=c1[nH]c(=S)[nH]c(O)c1N=Nc1ccc2c(c1)OCO2 | 1 | 75* | -3 | -4 | 18 | 0
COc1ccc(CC2(CCc3ccncc3)C(=O)NC(=O)NC2=O)c(OC)c1 | 0 | 2 | 281* | -1 | 6 | 0
O=C(NCCCn1ccnc1)C(Cl)(Cl)Cl | 0 | 0 | -8 | -5 | -11 | 0
COC(=O)C1=C(c2ccc(C(C)=O)cc2)C[C@@H]2CC[C@H]1N2C | 1 | 0 | -3 | 12 | 0 | 0
COc1ccc2oc3c(c2c1)NC(=O)CN=C3c1ccccc1 | 0 | 13 | 194 | -2 | 2 | 0
CCOC(=O)CC1=C(C(=O)OCC)C2(C(=O)N1CC(=O)OC)C(C#N)=C(N)Oc1ccccc12 (stereo not drawn) | 1 | -2 | -11 | -26 | -2 | 0
Clc1ccc2c(c1)C(c1ccccc1Cl)=NCc1nnc(N3CCN(CCOc4ccccc4)CC3)n1-2 | -1 | 0 | 346* | -19 | -15 | 0
COc1cc(CC2(CCc3ccncc3)C(=O)NC(=O)NC2=O)cc(OC)c1OC | 2 | -1 | 6 | 0 | 8 | 0
COc1ccc(C)cc1NC1=NCCCS1 | 2 | 3 | -18 | nt | 7 | 0
COc1ccc(-c2cc(=NCC(=O)O)c3ccccc3o2)cc1 | 1 | 34 | -9 | -1 | -6 | 0
Cc1cccc(N=Cc2c(O)n(-c3ccccc3C)c(=O)[nH]c2=O)c1 | -1 | 1 | 280* | -3 | -8 | 0
CCOc1ccc(N2C(=O)/C(=C/c3ccco3)C(=O)NC2=S)cc1 | 0 | 2 | -7 | 98* | 11 | 0
CN(C)P(=O)(CCl)Nc1ccccc1 (stereo not drawn) | 0 | 4 | 6 | -5 | 13 | 0
CN(C)C(=O)Oc1ccc2oc(=O)cc(-c3cc4ccccc4o3)c2c1 | 0 | 12 | -9 | -4 | -2 | 0
O=C(N/N=C/c1c(O)n(C2CCCCC2)c(=S)[nH]c1=O)c1ccccc1 | 1 | 6 | 3 | 55 | 4 | 0
O=[N+]([O-])c1ccc(NCc2ccccc2)c2nonc12 | 1 | 2 | 37 | -18 | -159 | 0
Cc1cc(/C=C2/C(=O)NC(=O)N(Cc3ccco3)C2=O)c(C)n1-c1ccccc1O | 0 | 2 | nt | 81* | 6 | 0
O=c1[nH]c(O)c(N=Nc2ccc(S(=O)(=O)N3CCOCC3)cc2)c(=O)[nH]1 | 1 | -1 | -7 | -3 | 8 | 0
CC(C)c1ccc(N2C(=O)NC(=O)/C(=C/C=C/c3ccco3)C2=O)cc1 | 1 | 20 | 2 | nt | -5 | 0
Nc1ccc(CCN2CCN(c3cccc(C(F)(F)F)c3)CC2)cc1 | 0 | -3 | 161 | 22 | 1 | 0
NS(=O)(=O)c1ccc(-c2ccc(C=C3C(=O)NC(=O)NC3=O)o2)cc1 | 0 | 2 | -11 | 98* | -6 | 0
CCC1(C)CN(S(=O)(=O)OCC(Cl)(Cl)Cl)C(=O)N1 (stereo not drawn) | 1 | -4 | -10 | 1 | 1 | 0
Cc1nc2ccsc2c(=O)n1-c1ccccc1Cl | 0 | -2 | -26 | 2 | -1 | 0
SMILES | Bfl-1 A1 inh | AHR act | Mot1-301 SUMO | ALR inh | VLA-4 inh | Efflux pump inh
Cc1cccc(CNCCc2c[nH]c3ccccc23)c1 | 0 | 12 | 286* | 12 | 14 | 0
O=c1[nH]c(=O)n(-c2ccccc2F)c(O)c1/C=C1\C=Nc2ccccc21 | 1 | 13 | -17 | 96* | 6 | 0
CCc1ccc(N2C(=O)NC(=O)/C(=C\C=C\c3ccco3)C2=O)cc1 | 3 | 8 | 22 | 98* | 2 | 0
O=c1[nH]c(=S)[nH]c(O)c1N=Nc1ccc(S(=O)(=O)N2CCOCC2)cc1 | -4 | 2 | 0 | 95* | -10 | 0
COc1ccc(-c2cc(=Nc3cccc(C(=O)O)c3)c3cc(C)ccc3o2)cc1 | -8 | -4 | -12 | 96* | 9 | 0
CN1C(=O)C(Cc2cccc3ccccc23)C(=O)N(C)C1=O | -1 | 18 | 16 | 23 | 10 | 0
O=c1[nH]c(=S)n(C2CC2)c(O)c1/C=N/Nc1ccccc1 | 1 | 21 | 282* | nt | 0 | 0
c1ccc(CCN2CCC(N3CCN(c4ccccc4)CC3)CC2)cc1 | 1 | -1 | 23 | 99* | 5 | 0
O=C1NC(c2cccnc2)Nc2sc3c(c21)CCCC3 (stereo not drawn) | 0 | 56* | -3 | nt | 18 | 0
CCOc1ccc(CC2(CCc3ccncc3)C(=O)NC(=O)NC2=O)cc1 | 0 | 1 | 3 | -3 | 5 | 0
CCOC(=O)C1(c2ccccc2)CCN(CCC(=O)Nc2ccc(F)cc2)CC1 | 1 | 0 | 10 | -10 | 20 | 0
O=C1NC(=O)C(=C/C=C/c2coc3ccc(Br)cc3c2=O)C(=O)N1 | 0 | 5 | 3 | nt | -82 | 3.5*
COc1ccc(-n2c(O)c(/C=C3\C=Nc4ccc(Br)cc43)c(=O)[nH]c2=O)c(OC)c1 | -1 | 20 | -10 | 97* | 8 | 0
Cc1ccccc1-n1c(O)c(C=Nc2ccc(N(C)C)cc2)c(=O)[nH]c1=O | 1 | 61* | 156 | 92* | 4 | 0
COC(=O)C1=C(c2ccc(Cl)c(C(F)(F)F)c2)C[C@@H]2CC[C@H]1N2C(=O)NCc1cc(C)oc1C(F)(F)F | 0 | -2 | 24 | 3 | 26 | 1
OC12CCCCC1C(c1ccccc1)NCC2 (stereo not drawn) | 1 | 1 | 255 | -5 | 18 | 0
CC(=O)O[C@H]1CC[C@@]2(C)C(=CC[C@@H]3[C@@H]2CC[C@]2(C)C(=O)CC[C@@H]32)C1 | 0 | 0 | 483* | -5 | 13 | 0
Clc1ccc2c(c1)C(c1ccccc1Cl)=NCc1nnc(N3CCN(CCSc4ccccc4)CC3)n1-2 | 1 | 1 | 240 | -7 | 19 | 0
O=c1oc2ccccc2c(O)c1[C@H]1c2ccc(O)cc2Oc2c1c(=O)oc1ccccc21 | 0 | 0 | -39 | 98* | 0 | 0
CC(=O)OC1C2CCC1C(N1CCCC1)CC2 (stereo not drawn) | -1 | -2 | 304 | -19 | -1 | 0
Cc1ccc(N2C(=O)NC(=O)/C(=C/C=C/c3ccco3)C2=O)cc1 | 0 | 4 | -15 | 34 | -1 | -1
N#Cc1cc2c(nc1SCC(=O)Nc1cc(Cl)cc(Cl)c1)C1CCN2CC1 | 0 | -5 | -13 | -3 | -2 | 0
CCc1ccc(C(=O)C23CN4CN(CN(C4)C2)C3)cc1 | 0 | 0 | 351* | -3 | 17 | 0

From PubChem BioAssay
